From PubChem BioAssay
The source made the active and inactive calls.

Legend:
[1] = test system: Plasmodium falciparum Sir2 (PF13_0152, Sir2A); experiment: Plasmodium falciparum Sir2A binding compounds – biochemical, small-molecule microarray, 635 nm fluorescence, primary screen (AID 1098); settings: fluorescence 635 nm, higher = more signal;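 further: score merges spot fluorescence intensity with its signal-to-noise ratio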
[2] = probe aDKK1 binding to arrayed compounds – biochemical, biotinylated probe, 635/667 nm fluorescence, primary screen (AID 1099); settings: small-molecule microarray, higher = more signal;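 further: score merges 667nm spot fluorescence with signal to noise across triplicate slides; reference of the scale not given here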
[3] = probe aCHRDL2 binding to arrayed compounds – biochemical, biotinylated probe, 635/667 nm fluorescence, primary screen (AID 1100); settings: small-molecule microarray, higher = more signal
[4] = change in splice reporter luminescence, either direction, cell-based, HEK293, spliceosome inhibition project, primary screen (AID 1101); settings: HEK293 splicing luciferase reporter, 24 h, higher = more signal, called active from +8 up or from −8 down;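 further: HEK293 cells carrying a splicing-competent luciferase reporter gene; test concentration not given here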
[5] = molecular target: Fibroblast growth factor 10 (Homo sapiens) (UniProt O15520); experiment: compounds binding fibroblast growth factor 10 – biochemical, small-molecule microarray, 635 nm fluorescence, primary screen (AID 1102); settings: FGF10 binding, fluorescence 635 nm, higher = more signal
[6] = test system: glycogen synthase kinase-3 (GSK3A per assay name; protocol says GSK3B); experiment: compounds binding glycogen synthase kinase-3 – biochemical, small-molecule microarray, 635 nm fluorescence, GSK3A, primary screen (AID 1103); settings: fluorescence 635 nm, higher = more signal; further: the record names both GSK3A and GSK3B
[7] = molecular target: Epidermal growth factor receptor (Homo sapiens) (UniProt P00533); experiment: compounds binding epidermal growth factor receptor – biochemical, small-molecule microarray, 635 nm fluorescence, primary screen (AID 1104); settings: EGFR binding, higher = more signal;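 further: score merges 667 nm emission intensity with spot signal to noise over triplicate slides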
[8] = molecular target: Follistatin-related protein 3 (Homo sapiens) (UniProt O95633); experiment: compounds binding follistatin-related protein 3 – biochemical, small-molecule microarray, 635 nm fluorescence, primary screen (AID 1105); settings: FSTL3 binding, higher = more signal;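 further: score merges emission near 667 nm and signal to noise per printed spot across three slides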
[9] = molecular target: Dickkopf-related protein 1 (Homo sapiens) (UniProt O94907); experiment: small molecules binding DKK1 protein – biochemical, small-molecule microarray, 635 nm fluorescence scan, primary screen (AID 1106); settings: higher = more signal;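 further: score merges emission near 667 nm with signal to noise over three replicate slides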
[10] = test system: Inhibin beta A chain (activin A); experiment: small molecules binding activin A – biochemical, small-molecule microarray, 635 nm fluorescence scan, primary screen (AID 1107); settings: INHBA, higher = more signal;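 further: mouse activin A protein probed at 4.33 µg/mL on printed slides; score merges bound-protein fluorescence near 667 nm with spot signal-to-noise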

Epidermal growth factor receptor (Homo sapiens), sequence (P00533 whole entry, looked up): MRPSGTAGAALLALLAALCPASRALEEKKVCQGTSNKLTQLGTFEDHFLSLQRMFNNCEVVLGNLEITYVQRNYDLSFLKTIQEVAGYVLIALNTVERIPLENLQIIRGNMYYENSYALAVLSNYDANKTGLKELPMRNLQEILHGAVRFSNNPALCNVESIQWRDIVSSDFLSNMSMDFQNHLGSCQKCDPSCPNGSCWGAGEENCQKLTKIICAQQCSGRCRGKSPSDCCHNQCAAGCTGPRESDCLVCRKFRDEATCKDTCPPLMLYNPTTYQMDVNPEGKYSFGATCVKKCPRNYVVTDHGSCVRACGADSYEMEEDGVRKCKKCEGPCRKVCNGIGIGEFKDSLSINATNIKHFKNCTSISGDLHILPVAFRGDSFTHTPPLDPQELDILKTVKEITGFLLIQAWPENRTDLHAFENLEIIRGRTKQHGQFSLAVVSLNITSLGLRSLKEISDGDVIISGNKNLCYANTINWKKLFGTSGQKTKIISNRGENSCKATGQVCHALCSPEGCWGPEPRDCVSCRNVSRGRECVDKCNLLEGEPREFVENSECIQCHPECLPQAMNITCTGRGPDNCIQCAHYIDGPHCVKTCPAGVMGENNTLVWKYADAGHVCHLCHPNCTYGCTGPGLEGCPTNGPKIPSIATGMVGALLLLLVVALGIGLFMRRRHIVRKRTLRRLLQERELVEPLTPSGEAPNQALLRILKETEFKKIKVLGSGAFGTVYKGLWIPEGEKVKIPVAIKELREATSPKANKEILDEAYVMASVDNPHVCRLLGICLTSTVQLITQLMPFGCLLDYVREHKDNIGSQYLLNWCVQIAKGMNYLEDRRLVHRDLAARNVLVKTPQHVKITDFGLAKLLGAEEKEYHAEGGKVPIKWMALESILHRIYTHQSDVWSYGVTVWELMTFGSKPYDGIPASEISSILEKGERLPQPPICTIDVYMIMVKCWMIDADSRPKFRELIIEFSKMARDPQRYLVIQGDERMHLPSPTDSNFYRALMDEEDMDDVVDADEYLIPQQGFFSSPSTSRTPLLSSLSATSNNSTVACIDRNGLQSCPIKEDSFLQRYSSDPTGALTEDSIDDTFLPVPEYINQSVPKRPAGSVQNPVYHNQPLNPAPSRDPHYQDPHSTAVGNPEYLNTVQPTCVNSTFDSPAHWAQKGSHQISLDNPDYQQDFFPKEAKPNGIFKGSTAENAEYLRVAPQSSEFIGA
Follistatin-related protein 3 (Homo sapiens), sequence (O95633 whole entry, looked up): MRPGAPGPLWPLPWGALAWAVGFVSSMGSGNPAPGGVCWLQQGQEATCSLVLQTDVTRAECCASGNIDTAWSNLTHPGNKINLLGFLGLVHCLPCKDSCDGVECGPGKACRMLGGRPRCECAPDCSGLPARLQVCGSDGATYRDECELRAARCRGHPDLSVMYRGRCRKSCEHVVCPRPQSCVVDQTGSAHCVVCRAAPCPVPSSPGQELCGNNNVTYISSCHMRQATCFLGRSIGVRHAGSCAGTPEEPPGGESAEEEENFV
Dickkopf-related protein 1 (Homo sapiens), sequence (O94907 whole entry, looked up): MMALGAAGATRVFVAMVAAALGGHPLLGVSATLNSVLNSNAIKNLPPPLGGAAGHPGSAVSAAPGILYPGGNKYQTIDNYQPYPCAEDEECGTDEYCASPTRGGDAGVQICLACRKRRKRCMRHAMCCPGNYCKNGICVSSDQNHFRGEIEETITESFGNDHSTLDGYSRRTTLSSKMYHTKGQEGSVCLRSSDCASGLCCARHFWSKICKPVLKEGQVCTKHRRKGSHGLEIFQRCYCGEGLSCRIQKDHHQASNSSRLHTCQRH
Fibroblast growth factor 10 (Homo sapiens), sequence (O15520 whole entry, looked up): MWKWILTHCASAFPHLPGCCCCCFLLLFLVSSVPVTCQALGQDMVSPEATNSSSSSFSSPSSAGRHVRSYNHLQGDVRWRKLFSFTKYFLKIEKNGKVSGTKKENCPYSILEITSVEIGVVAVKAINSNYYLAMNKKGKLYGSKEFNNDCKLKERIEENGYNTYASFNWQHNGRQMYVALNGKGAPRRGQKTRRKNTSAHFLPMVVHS

| SMILES | composite z-score [1] | composite z-score [2] | composite z-score [3] | z-score [4] | composite z-score [5] | composite z-score [6] | composite z-score [7] | composite z-score [8] | composite z-score [9] | composite z-score [10] |
| --- | --- | --- | --- | --- | --- | --- | --- | --- | --- | --- |
| CCOc1cc(C(O)C2C=CC3C(=O)N(c4ccccc4)C(=O)C3N2Nc2ccc(C(C)C)cc2)ccc1O (stereo not given) | 1.5 | 0.712 | 1.01 | 0.21 (inactive) | 0.726 | 1.05 | 0.147 | 0.912 | -0.332 | 0.73 |
| COC(=O)[C@@]1(Cc2ccc(OC)cc2)[C@H]2c3cc(C(=O)N(C)C)n(Cc4ccc(C(F)(F)F)nc4)c3C[C@H]2CN1C(=O)c1ccccc1 | 0.707 | 1.15 | 0.784 | -1.59 (inactive) | 0.081 | -0.178 | 0.189 | -0.015 | -0.557 | 0.663 |
| O=C1C2C=CC(C(O)c3ccc4c(c3)OCO4)N(Nc3ccc([N+](=O)[O-])cc3)C2C(=O)N1c1ccccc1 (stereo not given) | 1.73 | -0.0669 | -0.162 | -0.0322 (inactive) | 0.67 | 0.675 | 0.342 | 0.381 | 0.207 | 0.278 |
| C=C(CCCC)/C(=C/C[C@H](OC(C)=O)c1ccc(OCCO)cc1)c1cnc2ccccc2c1 | 0.641 | -0.182 | -0.0866 | 0.299 (inactive) | 0.672 | 0.209 | 0.384 | 1.12 | 0.446 | 1.53 |
| CCOC(=O)C[C@H]1[C@H](OC(=O)c2ccc(C(=O)c3ccccc3)cc2)[C@@H](NC(=O)Cc2ccc(OC)cc2)c2cc(OCCCO)ccc2N1C(=O)c1ccc2ccccc2n1 | 0.31 | 0.05 | 0.161 | 0.409 (inactive) | 0.526 | 0.392 | 0.208 | 0.811 | 0.0905 | 0.468 |
| COC(=O)C(CC#Cc1ccc2c(c1)[C@]1(C(=O)N2)[C@H](c2ccccc2OCCO)N2[C@H](c3ccccc3)[C@H](c3ccccc3)OC(=O)[C@H]2[C@@H]1C(=O)O)C(=O)OC | 1.49 | 0.666 | 0.0004 | -0.597 (inactive) | 0.738 | 0.93 | 0.28 | 0.356 | 0.278 | 1.04 |
| C[N+](C)(C)CCCC[C@@H]1NC(=O)[C@@H]2C[C@H](C(=O)NCCCCCCNC(=O)CS)[C@H](c3ccc(O)cc3)N2C1=O | 1.09 | -0.0559 | 0.492 | 0.00498 (inactive) | -0.387 | -1.28 | -0.502 | -1.58 | -0.141 | -0.655 |
| [N-]=[N+]=Nc1ccccc1C[C@@]1(C(=O)N2CCCCC2)N=C(c2ccc(OCCCO)cc2)O[C@@H]1c1ccccc1N=[N+]=[N-] | 0.95 | 1.32 | 1.32 | 0.766 (inactive) | 0.914 | 1.05 | 0.105 | 0.673 | -0.0252 | 1.59 |
| O=C(NCCN1CCOCC1)[C@@H]1c2ccccc2C(=O)N(Cc2cc(C(F)(F)F)cc(C(F)(F)F)c2)[C@H]1c1ccc(CO)cc1 | 1.51 | 0.254 | 0.851 | 0.91 (inactive) | -1.17 | -0.332 | -1.35 | -1.55 | -1.23 | -1.54 |
| COc1ccc([Si](C)(C)[C@@H]2[C@@H](CCn3cc([C@H](O)c4ccccc4)nn3)O[C@]3(C(=O)N(Cc4cccc(N5CCC5=O)c4)c4ccccc43)[C@H]2C)cc1 | 0.647 | -0.386 | -0.0143 | 1.41 (inactive) | 0.483 | -0.502 | 0.0403 | -0.304 | 0.589 | 0.521 |
| CCCCCCc1nc(-c2ccc(-c3ccc(Cl)c(Cl)c3)o2)cc2c1[Si](C(C)C)(C(C)C)O[C@H]2c1ccccc1 | 0.0593 | -0.294 | 0.0787 | -0.112 (inactive) | -0.515 | -1.26 | -0.287 | -0.737 | 0.0981 | 0.62 |
| O=C1O[C@@H](c2ccccc2)[C@@H](c2ccccc2)N2[C@@H](c3ccccc3OCCO)[C@]3(C(=O)Nc4ccc(C#CC5(O)CCCCCC5)cc43)[C@@H](C(=O)N3CCN(c4ncccn4)CC3)[C@H]12 | 0.448 | -0.125 | 0.304 | -0.562 (inactive) | 0.878 | 1.06 | 0.301 | 0.463 | 0.439 | -0.431 |
| CC(C)CNC(=O)[C@@]1(Cc2ccccc2I)c2ccccc2C(=O)N(Cc2ccccc2C(F)(F)F)[C@H]1c1ccc(CO)cc1 | -0.164 | 0.104 | 0.836 | 0.368 (inactive) | 0.122 | -0.95 | -1.17 | -0.978 | -0.822 | 0.598 |
| CC1CC/C=C\[C@H]2OC34C=CCN(Cc5ccccc5)C(=O)[C@H]3N(C(C)CO)C(=O)[C@@H]4C2C(=O)O1 (stereo not given in full) | -0.588 | -0.169 | -0.506 | 0.441 (inactive) | 0.0204 | -0.444 | -0.492 | 0.196 | 0.33 | 0.951 |
| NCCCCCNC(=O)[C@H]1C[C@H]2C(=O)N3CCC[C@H]3C(=O)N2[C@H]1c1ccc(O)cc1 | 0.94 | 1.63 | 0.684 | -0.391 (inactive) | 1.01 | 1.28 | 0.781 | 1.34 | 1.24 | 1.12 |
| CN1C(=O)C2C=CC(C(O)C=Cc3ccc([N+](=O)[O-])cc3)N(Nc3ccccc3)C2C1=O (stereo not given) | 0.967 | 0.0403 | -0.175 | 1.21 (inactive) | 0.718 | 1.15 | 0.692 | 1.06 | 0.587 | 1.02 |
| CCCCCCCCCCC(O)C1C=CC2C(=O)NC(=O)C2N1Nc1ccc(Cl)cc1Cl (stereo not given) | -0.856 | -0.214 | 0.935 | -0.723 (inactive) | -0.127 | -0.535 | -0.724 | -0.88 | -1.04 | 1.14 |
| CCOC(=O)C[C@H]1[C@H](OC(=O)c2ccc(-c3ccccc3)cc2)[C@@H](NC(=O)c2ccccc2)c2cc(OCCCO)ccc2N1C(=O)Cc1ccc(OC)cc1 | -0.881 | -0.0345 | 0.565 | -0.486 (inactive) | 0.241 | -0.919 | 0.0903 | -0.56 | -0.237 | 0.54 |
| O=C1N(CCS(=O)(=O)c2ccccc2)c2ccccc2[C@@H]2OC(c3ccc(OCCCO)cc3)=N[C@]12Cc1ccccc1 | 1.49 | 0.0733 | 0.393 | -0.917 (inactive) | 0.379 | 1.28 | 0.542 | 1.29 | 0.432 | 0.995 |
| CCOC(=O)C1=CC[C@@H](c2ccccc2)N(S(=O)(=O)c2ccc(C)cc2)[C@H]1c1ccc(CC)cc1 | 0.375 | 0.961 | 0.538 | 0.425 (inactive) | 0.393 | 1.17 | 0.221 | 0.395 | -0.112 | 0.965 |
| CC(C)CCC[C@@H](C)[C@H]1CC[C@@]2(C)C3=C(CC[C@]12C)[C@@]1(C)CC[C@H](OC(=O)c2ccc(C(F)(F)F)nc2)C(C)(C)C1CC3 (stereo not given in full) | 0.22 | -0.514 | -0.491 | -0.895 (inactive) | 0.595 | 0.714 | 0.471 | 0.627 | 0.418 | -0.0544 |
| CN1C(=O)C2C=CC(C(O)c3ccc(F)cc3)N(N(c3ccccc3)c3ccccc3)C2C1=O (stereo not given) | 1.46 | 0.303 | 1.03 | 1.9 (inactive) | 0.103 | 0.0581 | -0.329 | 0.549 | -0.742 | 0.984 |
| CC(C)[C@@H](C(=O)O)n1cc(C2(O)CCCCC2)nn1 | 0.221 | -0.184 | -0.55 | -0.291 (inactive) | 0.928 | 1.09 | 0.15 | 0.457 | 0.301 | -0.352 |
| COC(=O)[C@@]1(Cc2ccc(OC)cc2)[C@H]2c3cc(C(=O)N4CCCC4)n(CCCNc4ncc(C(F)(F)F)cc4Cl)c3C[C@H]2CN1C(=O)c1ccccc1 | 0.596 | 1.63 | 0.941 | -2.98 (inactive) | 0.595 | 0.673 | 0.659 | 0.95 | 0.244 | 1.11 |
| CCOC(=O)C[C@H]1[C@H](OC(=O)c2cc3ccccc3oc2=O)[C@@H](NC(=O)CC(C)C)c2cc(OCCCO)ccc2N1C(=O)c1ccccc1 | 0.0288 | -0.179 | -0.428 | -1.04 (inactive) | 0.644 | 0.53 | 0.393 | 0.358 | 0.371 | -0.0294 |
| O=C1O[C@@H](c2ccccc2)[C@@H](c2ccccc2)N2[C@@H](c3ccc(OCCO)cc3)[C@]3(C(=O)Nc4ccc(C#CCCO)cc43)[C@@H](C(=O)NC[C@H](O)c3ccccc3)[C@H]12 | 1.51 | 0.312 | 0.333 | -0.6 (inactive) | 0.84 | 0.905 | 0.94 | 0.956 | 0.687 | 0.73 |
| CCCCN1CC=CC23O[C@@H]4/C=C\CCCOC(=O)C4[C@H]2C(=O)N(CCCCCO)[C@@H]3C1=O (stereo not given in full) | 1.29 | -0.37 | -0.167 | 1.08 (inactive) | -0.552 | -1.34 | -1.13 | -1.08 | -0.443 | 0.653 |
